Values joined by “and” are separate entries in the source; they are usually repeats but may differ in a detail not shown here. Equal entries are not always repeated. For part of these data: Potency and affinity values are given separately. Some compounds were tested as several samples or in several runs, with calls that do not always agree. Active and inactive are the calls of the source. Unless noted, the rule behind the calls is not given here.
What was measured:
[1] = antimalarial activity against Dd2 strain (AID 2302;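 active = growth inhibition above 50% at the single 2 µM test dose, taken to imply half-maximal potency below 2 µM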;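 note: 0% = DMSO untreated growth and 100% = chloroquine plus artemisinin killed control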); conditions: P. falciparum Dd2 in RBCs, LDH growth readout, 72 h; at 2 µM; stronger effect = higher value
[2] = HepG2 cytotoxicity, primary screen, cytotoxicity control for P. falciparum antimalarial project, cell-based, ATP luminescence (AID 2303;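 active = inhibition above 50%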;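 note: 0% = DMSO wells and 100% = digitonin-killed cells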); conditions: HepG2 viability, 24-48 h, at 10 µM, stronger effect = higher value
[3] = molecular target: L-lactate dehydrogenase (Plasmodium falciparum (isolate CDC / Honduras)) (UniProt Q27743); experiment: PfLDH activity inhibition – cell lysate, 3D7 strain, counter-screen for P. falciparum growth inhibition project (AID 2304);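 note: 0% = vehicle and 100% = reference inhibitor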; conditions: P. falciparum 3D7 crude extract, LDH APAD/NBT absorbance; at 2 µM; stronger effect = higher value
[4] = inhibition of 3D7 malaria parasite growth – strain 3D7 (AID 2306);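 note: 0% = DMSO wells and 100% = chloroquine plus artemisinin control wells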; conditions: P. falciparum 3D7 erythrocytic growth, LDH absorbance, 72 h; at 2 µM; stronger effect = higher value
[5] = molecular target: Calcium-dependent protein kinase 1 (Plasmodium falciparum (isolate 3D7)) (UniProt P62344); experiment: PfCDPK1 kinase inhibitors, biochemical, TCAMS library (AID 1159585; cut-off not given, nearly all actives have IC50 up to about 0.98 µM;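 note: inhibitors leave more ATP so luminescence rises with inhibition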); conditions: recombinant PfCDPK1, Kinase-Glo ATP depletion luminescence
[6] = molecular target: Plasmodium falciparum protein kinase 6 (PK6, PF3D7_1337100) (UniProt Q8IDW1); experiment: PfPK6 kinase inhibitors, biochemical, TCAMS library (AID 1159586); conditions: recombinant PfPK6, Kinase-Glo ATP depletion luminescence
[7] = molecular target: Protein kinase 7 (PK7), Plasmodium falciparum 3D7 (PF3D7_0213400) (UniProt Q7YTF7); experiment: inhibition of Plasmodium PK7 catalytic activity – biochemical, TCAMS antimalarial set, Kinase-Glo luminescence (AID 1159587); conditions: recombinant PfPK7, Kinase-Glo ATP depletion luminescence
[8] = molecular target: Calcium-dependent protein kinase 4 (Plasmodium falciparum (isolate 3D7)) (UniProt Q8IBS5); experiment: PfCDPK4 kinase inhibitors, biochemical, TCAMS library (AID 1159588; cut-off not given, nearly all actives have IC50 up to about 0.91 µM); conditions: recombinant PfCDPK4, Kinase-Glo ATP depletion luminescence
Chain of Calcium-dependent protein kinase 4 (Plasmodium falciparum (isolate 3D7)) (Q8IBS5 whole entry, looked up): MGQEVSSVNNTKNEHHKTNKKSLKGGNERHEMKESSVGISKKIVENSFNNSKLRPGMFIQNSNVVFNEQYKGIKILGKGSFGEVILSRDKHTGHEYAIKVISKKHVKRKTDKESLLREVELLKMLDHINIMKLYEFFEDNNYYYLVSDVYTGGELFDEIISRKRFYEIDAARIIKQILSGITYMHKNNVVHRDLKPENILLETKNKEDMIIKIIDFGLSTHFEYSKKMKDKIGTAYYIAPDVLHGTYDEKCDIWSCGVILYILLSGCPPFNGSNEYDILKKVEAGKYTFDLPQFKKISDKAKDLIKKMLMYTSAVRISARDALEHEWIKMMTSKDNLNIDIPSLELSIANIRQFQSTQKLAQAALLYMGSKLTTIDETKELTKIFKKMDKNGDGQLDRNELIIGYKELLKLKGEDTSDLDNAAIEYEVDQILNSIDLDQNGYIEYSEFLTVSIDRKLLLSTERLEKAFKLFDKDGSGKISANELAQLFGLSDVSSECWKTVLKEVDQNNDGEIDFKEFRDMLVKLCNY

Chain of Protein kinase 7 (PK7), Plasmodium falciparum 3D7 (PF3D7_0213400) (Q7YTF7 1-343): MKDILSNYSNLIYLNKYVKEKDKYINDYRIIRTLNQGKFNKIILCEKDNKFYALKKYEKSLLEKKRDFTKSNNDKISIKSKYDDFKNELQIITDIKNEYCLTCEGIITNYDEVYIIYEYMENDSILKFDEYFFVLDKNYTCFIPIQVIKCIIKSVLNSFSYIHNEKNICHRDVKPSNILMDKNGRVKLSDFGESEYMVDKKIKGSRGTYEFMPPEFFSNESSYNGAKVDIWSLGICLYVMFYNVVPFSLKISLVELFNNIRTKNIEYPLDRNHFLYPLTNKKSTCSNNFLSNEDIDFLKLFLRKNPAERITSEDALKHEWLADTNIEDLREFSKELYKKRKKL
Chain of Calcium-dependent protein kinase 1 (Plasmodium falciparum (isolate 3D7)) (P62344 whole entry, looked up): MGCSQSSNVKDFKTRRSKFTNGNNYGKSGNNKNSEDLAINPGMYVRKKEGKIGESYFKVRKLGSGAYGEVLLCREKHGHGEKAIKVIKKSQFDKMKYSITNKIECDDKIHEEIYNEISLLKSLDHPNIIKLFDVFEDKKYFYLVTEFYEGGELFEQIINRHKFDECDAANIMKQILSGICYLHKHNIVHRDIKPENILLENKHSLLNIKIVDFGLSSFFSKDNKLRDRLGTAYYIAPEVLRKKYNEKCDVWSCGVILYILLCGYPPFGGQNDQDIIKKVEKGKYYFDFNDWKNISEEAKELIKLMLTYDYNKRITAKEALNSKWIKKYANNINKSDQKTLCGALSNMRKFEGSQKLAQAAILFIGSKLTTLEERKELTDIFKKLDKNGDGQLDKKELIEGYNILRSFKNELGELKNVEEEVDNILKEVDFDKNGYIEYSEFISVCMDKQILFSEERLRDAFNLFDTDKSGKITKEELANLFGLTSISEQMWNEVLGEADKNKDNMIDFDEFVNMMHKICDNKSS
Chain of Plasmodium falciparum protein kinase 6 (PK6, PF3D7_1337100) (Q8IDW1 1-305): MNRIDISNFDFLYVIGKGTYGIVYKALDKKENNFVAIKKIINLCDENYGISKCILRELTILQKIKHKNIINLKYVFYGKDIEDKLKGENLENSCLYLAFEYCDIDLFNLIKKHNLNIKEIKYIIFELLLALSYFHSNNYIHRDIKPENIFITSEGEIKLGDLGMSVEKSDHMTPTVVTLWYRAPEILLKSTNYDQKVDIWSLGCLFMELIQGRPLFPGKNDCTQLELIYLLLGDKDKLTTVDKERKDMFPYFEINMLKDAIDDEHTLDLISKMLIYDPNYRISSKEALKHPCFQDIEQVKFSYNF
Chain of L-lactate dehydrogenase (Plasmodium falciparum (isolate CDC / Honduras)) (Q27743 whole entry, looked up): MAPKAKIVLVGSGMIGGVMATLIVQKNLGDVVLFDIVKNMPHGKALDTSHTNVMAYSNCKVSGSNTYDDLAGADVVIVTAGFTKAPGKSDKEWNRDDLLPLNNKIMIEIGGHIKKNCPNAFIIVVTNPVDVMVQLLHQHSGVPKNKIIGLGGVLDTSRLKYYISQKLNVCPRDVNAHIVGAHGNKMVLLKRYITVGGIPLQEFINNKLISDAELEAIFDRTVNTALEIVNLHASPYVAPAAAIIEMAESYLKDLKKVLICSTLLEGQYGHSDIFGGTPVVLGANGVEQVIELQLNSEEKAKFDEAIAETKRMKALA

CCCC(C)Nc1nc(C)cc(N[C@@H](CC(C)C)C(=O)NCc2ccc(C)cc2)n1 (stereo not given in full)
active: growth inhibition [1] 51% | growth inhibition [4] 98%
inactive: inhibition [2] 16% | inhibition [3] -1% | outcome [5] | outcome [6] | outcome [7] | outcome [8]

COc1cc2c(cc1S(=O)(=O)c1ccc(NC(=O)c3cc4ccccc4s3)cc1)CCN(C)CC2
inactive: inhibition [2] 21% | inhibition [3] 2% | outcome [5] | outcome [6] | outcome [7] | outcome [8]
active: growth inhibition [1] 88% | growth inhibition [4] 100%

CC(C)(C)c1ccc(NC(=O)c2cccc(CN3CCCN(Cc4ccc(F)cc4)CC3)c2)cc1
active: growth inhibition [4] 88%
inactive: growth inhibition [1] 2% | inhibition [2] 35% | inhibition [3] 0% | outcome [5] | outcome [6] | outcome [7] | outcome [8]

O=C(Nc1cccc(CN2CCN(Cc3ccc(O)cc3)CC2)c1)c1ccc(Cl)c(Cl)c1
active: growth inhibition [1] 95% | growth inhibition [4] 102%
inactive: inhibition [2] 30% | inhibition [3] 2% | outcome [5] | outcome [6] | outcome [7] | outcome [8]

CS(=O)(=O)c1ccc2nc(NC(=O)c3csnn3)sc2c1
active: growth inhibition [1] 95% | growth inhibition [4] 90%
inactive: inhibition [2] 3% | inhibition [3] 0% | outcome [5] | outcome [6] | outcome [7] | outcome [8]

Cc1noc(C)c1-c1ccc2c(Nc3ccccc3C(C)(C)C)c(C(=O)NCc3ccc(OC(C)C)cc3)cnc2c1
active: growth inhibition [1] 98% | growth inhibition [4] 100%
inactive: inhibition [2] -3% | inhibition [3] 0% | outcome [5] | outcome [6] | outcome [7] | outcome [8]

CCCCCN1CCCC1CNS(=O)(=O)c1ccc(C(=O)Nc2cccc(C(F)(F)F)c2)cc1 (stereo not given)
inactive: growth inhibition [1] -1% | inhibition [2] 16% | inhibition [3] -4% | outcome [5] | outcome [6] | outcome [7] | outcome [8]
active: growth inhibition [4] 95%

NC1=NC(c2ccccc2)(c2cccc(O)c2)C(=O)N1CCCc1ccccc1 (stereo not given)
inactive: inhibition [2] -2% | inhibition [3] -2% and 4% | outcome [5] | outcome [6] | outcome [7] | outcome [8]
38% (inactive) and 93% (active): growth inhibition [1]
active: growth inhibition [4] 85% and 98%

FC(F)(F)c1cccc(CNCCCCCNCc2ccc(Cl)cc2)c1
active: growth inhibition [4] 91%
inactive: growth inhibition [1] 15% | inhibition [2] 13% | inhibition [3] -5% | outcome [5] | outcome [6] | outcome [7] | outcome [8]

OC(CNc1ccnc(Nc2cccc(Cl)c2)n1)c1cccc(C(F)(F)F)c1 (stereo not given)
inactive: inhibition [2] 11% | inhibition [3] 4% | outcome [5] | outcome [6] | outcome [7] | outcome [8]
active: growth inhibition [1] 98% | growth inhibition [4] 101%

CN(C)CCCN(C)C(=O)c1cc2cc(-c3ccccc3)ccc2n1S(=O)(=O)c1ccccc1
active: growth inhibition [1] 66% | growth inhibition [4] 98%
inactive: inhibition [2] 29% | inhibition [3] -1% | outcome [5] | outcome [6] | outcome [7] | outcome [8]

CCCCCCCCNc1c2ccc(Cl)cc2nc2ccc(OC)cc12
inactive: inhibition [2] 11% | inhibition [3] -3% | outcome [5] | outcome [6] | outcome [7] | outcome [8]
active: growth inhibition [1] 96% | growth inhibition [4] 89%

COc1ccc(Cl)cc1N1CCN(CCCNC(=O)c2ccc(-c3nc4cc5ccccc5cc4[nH]3)c(F)c2)CC1
inactive: inhibition [2] 12% | inhibition [3] -3% | outcome [5] | outcome [6] | outcome [7] | outcome [8]
active: growth inhibition [1] 62% | growth inhibition [4] 99%

Cc1cc(NCC2CCN(CC3CCCCC3)C2)nc(Nc2ccc(Br)cc2)n1 (stereo not given)
active: growth inhibition [1] 78% | growth inhibition [4] 101%
inactive: inhibition [2] -2% | inhibition [3] 0% | outcome [5] | outcome [6] | outcome [7] | outcome [8]

O=C(NCCCCCN1CCC(c2c[nH]c3ccccc23)CC1)Nc1ccc(I)cc1
active: inhibition [2] 51% | growth inhibition [4] 100%
inactive: growth inhibition [1] -1% | inhibition [3] 2% | outcome [5] | outcome [6] | outcome [7] | outcome [8]
